Laboratory results published in PubChem BioAssay (NCATS).
Inconclusive results are not listed. Active and inactive are the calls of the source. Calls follow the shape of the dose curve; as a rule, active = well fitted curve in the direction sought with a large enough effect; inconclusive = small, poorly fitted or top-dose-only effect, or another doubt; inactive = no such curve, though single readings can be large; an effect the other way counts as inactive or inconclusive.

Experiments:
[1] = Cellular Toxicity (caspase-3) NIH 3T3 (AID 666);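 also: caspase signal read after 16 h compound exposure; 0% = DMSO basal and 100% = 100 µM tamoxifen stimulation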
How it was run: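 Cells were plated at 1000 per well and incubated 5 hr at 37°C, then compound was added for 16 hr. Caspase-Glo 3/7 reagent followed for 20 min at room temperature before luminescence was read.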

[2] = Cellular Toxicity (caspase-3) Renal Proximal Tubule (AID 667); settings: renal proximal tubule cells; at 91.7 µM (top of the series), primary cells freshly taken from rat, solvent-only wells 0%, staurosporine 100% unless noted;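 also: cells exposed to compound for 16 hours at 37 °C before detection; 0% = DMSO basal and 100% = 10 µM staurosporine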
How it was run: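 Primary rat proximal tubule cells, 1000/well, 5 h plating at 37 °C, then compound 16 h at 37 °C. Caspase-Glo 3/7 reagent, 1 h RT, luminescence. Normalized to DMSO (basal) and 10 uM staurosporine (100%); Hill-fit AC50.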

[3] = Cell Viability - LYMP2-001 (AID 921);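 also: 0% = DMSO only and full inhibition = tetraoctylammonium bromide control wells; nearly all actives have a fitted effect of over 70% in size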
How it was run: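 Human lymphoblastoid cells (Coriell), 2500 per well, were preincubated 5 hr at 37 C, then exposed to compounds in complete medium for 24 hr at 37 C. Cellular ATP was read by CellTiter-Glo luminescence; AC50 from Hill fits of concentration-response data.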

[4] = MultiTox-Fluor Cytotoxicity Assay - LYMP1-001 - Dead Cells (AID 946);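 also: 0% = DMSO and 100% = tetraoctylammonium bromide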
How it was run: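 AC50 from Hill fit of concentration-response; data normalized to DMSO (basal) and 15 uM tetraoctylammonium bromide (100%). LYMP1-001 lymphoblastoid cells, 2500/well, 16 hr compound at 37 C; dead-cell protease fluorescence, Ex/Em 485/520.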

[5] = MultiTox-Fluor Cytotoxicity Assay - LYMP1-001 - Live Cells (AID 947);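 also: 0% = DMSO only and full inhibition = tetraoctylammonium bromide control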
[6] = Cell Viability - LYMP1-002 - Assay at 16 hr (AID 948);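 also: 0% = DMSO alone and full effect = 92 µM tetraoctylammonium bromide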
How it was run: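 Human lymphoblastoid cells (LYMP1-002), 2500/well, were preincubated 5 hr at 37 C, then exposed to compounds for 16 hr at 37 C in complete medium. Cellular ATP was read by CellTiter-Glo luminescence after 30 min at room temperature; AC50 from Hill fits.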

[7] = MultiTox-Fluor Cytotoxicity Assay - LYMP1-002 - Live Cells (AID 955); also: % is scaled to controls: 0 for no effect and ±100 for the full control effect
How it was run: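 Cells were seeded at 2500 per well and incubated 5 hr. Compounds were then added for 16 hr at 37 C, followed by MultiTox-Fluor reagent for 60 min at room temperature and fluorescence reading of viable-cell protease signal.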

[8] = MultiTox-Fluor Cytotoxicity Assay - LYMP1-002 - Dead Cells (AID 960);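 also: 0% = DMSO and 100% = tetraoctylammonium bromide; nearly all actives have a fitted effect of over 60% in size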
How it was run: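 Cells were plated, rested 5 hr, then treated with compound dilution series for 16 hr at 37 C. After adding substrate reagent and 60 min at room temperature, dead-cell protease fluorescence gave concentration-response curves fitted by the Hill equation.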

[9] = MultiTox-Fluor Cytotoxicity Assay - LYMP1-003 - Dead Cells (AID 961);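 also: 0% = DMSO and 100% = tetraoctylammonium bromide; nearly all actives have a fitted effect of over 70% in size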
How it was run: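 Human lymphoblastoid LYMP1-003 cells (2500/well) were treated with compounds for 16 hr at 37 C in complete medium. Dead-cell protease release was read by bis-AAF-R110 fluorescence (Ex/Em 485/520). AC50 came from Hill fits, normalized to DMSO and 15 uM tetraoctylammonium bromide.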

[10] = MultiTox-Fluor Cytotoxicity Assay - LYMP1-003 - Live Cells (AID 962);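 also: 0% = DMSO only and full loss = 92 µM tetraoctylammonium bromide; cytotoxic hits lower the live-cell protease signal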
How it was run: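 Acute cytotoxicity is scored as a drop in live-cell protease activity in human lymphoblastoid LYMP1-003 cells after 16 hr compound exposure at 37 C. AC50 values come from Hill-equation modelling of concentration-response data.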

[11] = Cell Viability - LYMP1-003 - Assay at 24 hr (AID 963);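 also: plate controls were DMSO only for no effect and tetraoctylammonium bromide positive control for full effect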
How it was run: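 Cytotoxicity is scored as a concentration-dependent fall in ATP-linked luciferase signal in human lymphoblastoid LYMP1-003 cells treated 24 hr at 37 C in complete culture medium.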

[12] = Cell Viability - LYMP1-003 - Assay at 40 hr (AID 964); also: % is scaled to controls: 0 for no effect and ±100 for the full control effect; nearly all actives have a fitted effect of over 60% in size
How it was run: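 Luminescent ATP signal (CellTiter-Glo) served as the viability read-out after 40 hr compound treatment of human lymphoblastoid LYMP1-003 cells at 37 C. Decreases in ATP were fitted with the Hill equation to give AC50.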

[13] = Cell Viability - LYMP2-003 (AID 965);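 also: cells exposed to compounds for 24 h before reading; 0% = DMSO only and full effect = 92 µM tetraoctylammonium bromide; nearly all actives have a fitted effect of over 50% in size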
How it was run: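 Human lymphoblastoid cells (2500/well) were pre-incubated 5 hr at 37 C, then exposed to compounds over a concentration range for 24 hr at 37 C. Intracellular ATP was read by CellTiter-Glo luminescence; AC50 came from Hill-equation fits.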

[14] = Cell Viability - LYMP2-004 (AID 966);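 also: plate controls were DMSO only for no effect and tetraoctylammonium bromide control for full effect; nearly all actives have a fitted effect of over 65% in size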
How it was run: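 qHTS cytotoxicity: human lymphoblastoid line, 24 hr compound treatment, 37 C, complete medium. Viability read as cellular ATP via luciferase luminescence; tetraoctylammonium bromide served as positive control.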

[15] = Cell Viability - LYMP2-005 (AID 967);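 also: plate controls were DMSO only for no effect and 92 µM tetraoctylammonium bromide control for full effect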
How it was run: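 CellTiter-Glo luminescence (cellular ATP) read-out; LYMP2-005 lymphoblastoid cells, 2500/well, 5 h pre-incubation, then 24 h compound exposure at 37 C in complete medium. Tetraoctylammonium bromide positive control; AC50 by standard Hill fit.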

[16] = Cell Viability - LYMP2-009 (AID 968);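 also: 0% = DMSO alone and the full-kill end = tetraoctylammonium bromide at 92 µM; nearly all actives have a fitted effect of over 55% in size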
[17] = Cell Viability - LYMP2-011 (AID 969);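 also: 0% = DMSO only and full inhibition = 92 µM tetraoctylammonium bromide; nearly all actives have a fitted effect of over 60% in size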
How it was run: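 In this qHTS cytotoxicity format, compounds are tested across concentrations on human lymphoblastoid cells in complete medium for 24 hours at 37 C. Viability is taken as cellular ATP measured by luciferase luminescence.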

[18] = Cell Viability - LYMP2-013 (AID 970);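 also: 0% = DMSO only and full inhibition = tetraoctylammonium bromide control; nearly all actives have a fitted effect of over 55% in size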
How it was run: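 Cytotoxicity is scored as a concentration-dependent drop in intracellular ATP in human lymphoblastoid cells after 24 hr compound exposure at 37 C. ATP is quantified by luciferase luminescence, and AC50 values come from Hill-equation modeling.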

[19] = Cell Viability - LYMP2-015 (AID 971);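 also: 0% = DMSO only and full effect = 92 µM tetraoctylammonium bromide; nearly all actives have a fitted effect of over 55% in size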
How it was run: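 Cells are seeded at 2500 per well and incubated 5 hr at 37 C. Compounds are added across a concentration series for 24 hr at 37 C. CellTiter-Glo is added, and luminescence is read after 30 min at room temperature.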

[20] = Cell Viability - LYMP2-017 (AID 972); also: % is scaled to controls: 0 for no effect and ±100 for the full control effect; nearly all actives have a fitted effect of over 55% in size
How it was run: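 Cytotoxicity is scored as a concentration-dependent drop in cellular ATP in a human lymphoblastoid line after 24 hr treatment at 37 C. Values are AC50s from Hill-equation modelling.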

[21] = Cell Viability - LYMP2-019 (AID 973)
How it was run: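 Cytotoxicity is scored as a concentration-dependent drop in cellular ATP after cells (2500/well) receive compound for 24 hr at 37 C. Tetraoctylammonium bromide serves as positive control.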

[22] = Cell Viability - LYMP2-021 (AID 974)
How it was run: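 Loss of cellular ATP, measured with a luciferase-based CellTiter-Glo readout, serves as the toxicity signal in human lymphoblastoid cells treated for 24 hours at 37 C. Potency is reported as AC50 from a standard Hill model.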

Clc1cc(Cl)c(-c2cc(Cl)c(Cl)cc2Cl)cc1Cl
inactive: outcome [1] | caspase-3 activation [2] -3.51% [at 91.7 µM] | Potency [3] | Potency [4] | Potency [5] | Potency [6] | outcome [7] | Potency [8] | Potency [9] | Potency [10] | Potency [11] | Potency [12] | Potency [13] | Potency [14] | Potency [15] | Potency [16] | Potency [17] | Potency [18] | Potency [19] | Potency [20] | Potency [21] | Potency [22]
